Experimental data: PubChem BioAssay AID686979 (National Center for Advancing Translational Sciences (NCATS), 2013)
The whole screen tested about 420,000 compounds, of which about 50,000 (12%) were called active. A call without a number means that no potency is given here. Another 26% or so got no clear call; they are omitted. The call rests on the fitted dose curve; in most records, active means well fitted inhibition curve with a large enough effect; inconclusive means small, poorly fitted or top-dose-only effect; inactive means flat fitted curve, though single readings scatter. For the sample, actives were picked, then their nearest neighbours and some compounds at random.

experiment: qHTS for Inhibitors of human tyrosyl-DNA phosphodiesterase 1 (TDP1): qHTS in cells in presence of CPT; settings: chicken DT40 Tdp1-/-;hTDP1 cells + 20 nM CPT, ATP luminescence, 48 h; series mostly up to 46.2 µM; further: nearly all actives have a fitted effect of over 55% in size
Summary of the method: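 Chicken DT40 Tdp1-/- cells stably complemented with human TDP1 were seeded at 400 cells/well in medium containing 20 nM camptothecin, exposed to pin-transferred compounds, and grown at 37 °C for at least 48 hr. Viability was read as ATP luminescence.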
Potency means the concentration at half of the fitted maximal effect.

| Compound | Potency |
| --- | --- |
| CCOC(=O)C1CCN(C(=O)C2CCCN(S(=O)(=O)c3ccc(OC)c(Cl)c3)C2)CC1 (stereo not given) | 16.4 µM (active) |
| CCOc1ccc(N(CC)C(=O)c2cc3c(=O)oc4ccccc4c3s2)cc1 | inactive |
| Cc1cccc(C(=O)Nc2ccc(C(=O)N/N=C/c3cccc(C)n3)cc2)c1 | inactive |
| O=C1C(Cl)=C(Oc2ccccc2)C(=O)c2ccccc21 | 0.326 µM (active) |
| COc1ccc(C(=O)CCC(=O)Nc2ccc(Cl)cc2)cc1 | inactive |
| N#Cc1c(NC(=O)CCCl)sc2c1CCCCC2 | 18.4 µM (active) |
| COC(=O)[C@@H]1CC(O)CN1C(=O)C12CC3CC(CC(C3)C1)C2 (stereo not given in full) | inactive |
| CC(Sc1nnc(-c2cccs2)n1C1CC1)C(=O)NCC1CCCO1 (stereo not given) | inactive |
| CN(Cc1ccccc1)C(=O)c1cc2c(=O)n(C)c3ccccc3c2s1 | inactive |
| CCOC(=O)c1c(C)[nH]c(C)c1C(=O)COC(=O)/C=C/c1cccc([N+](=O)[O-])c1 | inactive |
| Cn1c(=S)sc2ccc3ccccc3c21 | inactive |
| Nn1c(SCc2ccccc2)nnc1C1CCCCC1 | inactive |
| O=C(CN1CCN(S(=O)(=O)c2ccc(Cl)s2)CC1)N1CCCCC1 | inactive |
| COc1cc(C(=O)Nn2c(O)c(C3=c4ccccc4=NC3=O)sc2=S)ccc1O | inactive |
| O=C(NCC(O)c1ccc([N+](=O)[O-])cc1)C1CCCCC1 (stereo not given) | inactive |
| C=CCOc1ccccc1CNn1c(C)n[nH]c1=S | inactive |
| Cc1cccc(N=Nc2c(C)[nH]n(-c3ccccc3)c2=O)c1 | inactive |
| CC(=O)Cc1nsc(NC(=O)c2ccc(Cl)cc2Cl)n1 | inactive |
| Fc1ccccc1CNC(=S)Nc1ccc(Cl)cc1 | 20.6 µM (active) |
| Cc1nc(N2CCOCC2)c2c(C(=O)NCc3cccc(Cl)c3)c(C)oc2n1 | inactive |
| Cc1nnc(SCc2cc(=O)c3cc(F)ccc3[nH]2)n1C | inactive |
| CCOc1cc(NC(=S)NCCCOC)c(OCC)cc1NC(=O)c1ccco1 | inactive |

| Compound | Potency |
| --- | --- |
| Cc1ccc(S(=O)(=O)N2CCC(C(=O)N3CCCCCCC3)CC2)cc1 | 20.6 µM (active) |
| C=C1C(=O)C23C(O)C1CCC2[C@]12COC3(O)C(O)C1C(C)(C)CC[C@H]2O (stereo not given in full) | 3.26 µM (active) |
| N#CCC(=O)NC1CCC(CC2CCC(NC(=O)CC#N)CC2)CC1 (stereo not given) | inactive |
| O=C(COC(=O)/C=C/c1cccs1)NC1CCCCC1 | inactive |
| C#Cc1ccc([C@@H]2C=C(C(=O)O)O[C@H](OCCCCO)C2)cc1 | inactive |
| O=C(CCS(=O)(=O)c1cc(Br)cc2c1N(C(=O)C1CC1)CC2)Nc1ccc(C(F)(F)F)cc1 | inactive |
| CC(Sc1nncn1C)C(=O)NCCC1=CCCCC1 (stereo not given) | inactive |
| Cc1ccc(NC(=O)CCCNC(=O)c2ccc(Cl)cc2)cc1S(=O)(=O)N1CCOCC1 | inactive |
| COc1cc(-c2n[nH]c(=S)n2Cc2ccccc2)cc(OC)c1OC | inactive |
| Cc1c(Cl)cccc1NC(=S)NCc1ccc2c(c1)OCO2 | inactive |
| CC(=O)c1nn(-c2ccc(C)cc2)cc1C(=O)c1cccc(Br)c1 | inactive |
| COc1ccc(NC(=O)C(=O)NCc2ccco2)cc1 | inactive |
| OCCN1CCN(c2nnc(-c3ccccc3)c3ccccc23)CC1 | inactive |
| O=C1NNC(c2ccccc2)=N/C1=C\c1ccc(Cl)cc1 | inactive |
| O=[N+]([O-])c1ccc(Oc2ccc(F)cc2Br)c2ccncc12 | 18.4 µM (active) |
| O=C(O)C1=CCCN(CCON=C(c2ccccc2)c2ccccc2)C1 | inactive |
| COc1cc([N+](=O)[O-])ccc1NC(=O)COC(=O)CCOc1ccc(C)cc1 | 6.51 µM (active) |
| Cc1ccc(NC(=S)NCc2ccccc2Cl)c(C)c1 | 23.1 µM (active) |
| Nc1ncnc2c1ncn2[C@@H]1O[C@H](C(=O)NCC(F)(F)F)[C@@H](O)[C@H]1O | inactive |
| CCCCOC(=O)Cn1c(=O)n(CC(=O)OCCCC)c2cc(C)ccc21 | inactive |
| COc1ccc2ccccc2c1CNCc1ccccn1 | inactive |
| Cc1ccc(C)c(N2CCN(S(=O)(=O)c3ccc4c(c3)C(C(C)C)C(=O)N4)CC2)c1 (stereo not given) | 20.6 µM (active) |

| Compound | Potency |
| --- | --- |
| COc1ccccc1-c1nc(NCCNC(C)=O)c2ccccc2n1 | inactive |
| CCOc1ccc(S(=O)(=O)N2CCC(C(=O)NCC(=O)Nc3cccc(Cl)c3C)CC2)cc1 | inactive |
| COc1ccc(CCN2CC(C(=O)NCCN3CCNC3=O)CCC2=O)cc1 (stereo not given) | inactive |
| Cc1ccc2[nH]c(=O)c(CC=C(Cl)Cl)c(C)c2c1 | inactive |
| O=C(Nc1ccc(S(=O)(=O)N2CCCCC2)cc1)C1CC(=O)N(c2ccc(F)cc2)C1 (stereo not given) | inactive |
| Cc1nn(C)c(Oc2ccc(Cl)cc2)c1C=O | inactive |
| Cc1ccccc1NC(=O)NCC1CCN(Cc2cccc(Cl)c2)CC1 | inactive |
| CCCc1nc2ccccc2c(C(=O)OCc2nnc(-c3cc(OC)c(OC)c(OC)c3)o2)c1CC | 16.4 µM (active) |
| Cc1ccsc1C(=O)N[C@@H](C)c1nnc2ccccn12 | inactive |
| O=C(CN1CCN(c2ccc(Cl)cc2)CC1)N1CCCC1 | inactive |
| O=c1c(NCc2cccs2)nccn1-c1ccccc1 | inactive |
| Cc1cccc(N2CCN(c3ccc(C(=O)O)cc3NC(=O)c3ccccc3F)CC2C)c1 (stereo not given) | 23.1 µM (active) |
| Fc1ccccc1C(c1nnnn1Cc1ccc2c(c1)OCO2)N1CCN(Cc2ccccc2)CC1 (stereo not given) | 14.6 µM (active) |
| COc1ccc(CC(=O)N[C@@H]2c3cc(OC)c(OC)cc3C[C@H]2OCc2ccccc2)cc1 | inactive |
| COc1ccc(CCOC2OC(CO)C(OC(=O)/C=C/c3ccc(O)c(OC)c3)C(O[C@H]3O[C@@H](C)[C@H](O)[C@@H](O)[C@H]3O)C2O)cc1O (stereo not given in full) | inactive |
| Cc1ccccc1C(=O)O | inactive |
| Cc1nn2c(=O)cc(COC(=O)CNC(=O)c3ccc(F)cc3)nc2s1 | inactive |
| CC1CCN(C(=O)CCNC(=O)c2ccccc2)CC1 | inactive |
| Fc1cccc(Cl)c1COc1ccc(-c2nnco2)cc1 | inactive |
| C/C(CCc1ccccc1)=N\NC(=O)c1ccc(CN2CCOCC2)cc1 | inactive |
| C/C(=N\Nc1nc(Nc2ccccc2)nc(N2CCOCC2)n1)c1cccs1 | 23.1 µM (active) |
